Screening results as filed in PubChem BioAssay.
Compounds with a hit are over-represented: about 7.9% of the library has one in this group of screens.
Marburg entry inh: Marburg virus entry inhibition; Marburg virus pseudotyped entry inhibition, cell reporter; Potency, µM (series often up to 37.8 µM), most hits filed as inhibitors; 1.8% of 300,000 active; calls by dose curve; tested in HEK293 cells
FMDV inh: blocks foot and mouth disease virus; FMDV antiviral cell-based qHTS; Potency, µM (titrated, usually from 57.9 µM), hits mostly inhibitors; 1.2% of 410,000 active; calls by dose curve; tested in HEK293T cells; also: read-out not given here; nearly all actives have a fitted effect of over 45% in size
Lassa entry inh: blocks Lassa virus binding to or entry into cells; Lassa virus pseudotype entry inhibition, cell reporter; 1.2% of 300,000 active; Potency, µM (titrated, usually from 37.9 µM), usual class: inhibitors; calls by dose curve; tested in HEK293 cells; also: nearly all actives have a fitted effect of over 50% in size
HCV inhibitor: blocks hepatitis C virus; 3.4% of 340,000 active; Huh7.5.1 HCVcc-Cre infection, luciferase reporter, 44 h; Potency, µM (titrated, usually from 41.8 µM), most hits filed as inhibitors; active = well fitted inhibition curve with a large enough effect; inconclusive = small, poorly fitted or top-dose-only effect, or another doubt; inactive = no such curve, though single readings can be large or run the other way
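HCVcc-Cre virus at an moi near 0.5 was added right after compound to cells cultured 4 h from seeding (1,000 cells/well). Luciferase activity was determined 44 h later, 15 min after substrate addition at RT.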
HCMV inh: human cytomegalovirus inhibition. HFF cells, HCMV-luciferase reporter, 72 h; active compounds read low. AID 1259415. activity change, negative = inhibition, % at 57.5 µM. 4.5% of 410,000 active; in the data active = activity change below about -60%; inconclusive = no clear call, values can overlap the other calls; inactive = above about -39%
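Compounds were evaluated in HFFs infected with an HCMV luciferase reporter virus (MOI 1 PFU/cell). Luciferase in lysates collected 72 h post infection served as the replication measure.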
Hits are given with their value; – = inactive; ? = inconclusive; · = no result shown; [ ] = remark or other dose.

SMILES	Marburg entry inh	FMDV inh	Lassa entry inh	HCV inhibitor	HCMV inh
CCOC(=O)c1ccc(NC(=O)CSc2nnc(CCc3ccc(C)o3)n2-c2ccccc2)cc1	–	–	–	10µM	–
Cc1ccc(-n2c(C)c3c(C)nnc(C)c3c2C)cc1N	–	–	–	?	–
Cc1cc(C)c(C#N)c(Sc2nc(C)c([N+](=O)[O-])c(C)c2C#N)n1	·	22µM	·	·	–
Cc1cccc(-c2nc(CN3CCCC(C(=O)NCCc4ccc(Cl)cc4)C3)c(C)o2)c1 (stereo not drawn)	?	–	?	·	–
Cn1c(=O)c2[nH]c(COc3ccc(C(C)(C)C)cc3)nc2n(C)c1=O	·	20µM	·	11.2µM	·
CC(C)OCCCNC(=O)CCCn1c(SCC(N)=O)nc2c(sc3ccccc32)c1=O	–	–	–	·	–
O=C(Nc1ccccc1)[C@H]1[C@H](CO)[C@H]2Cn3c(cccc3=O)[C@H]2N1C(=O)C1CC1	·	·	·	·	–
CCOc1ccccc1NC(=O)CSC1=Nc2ccccc2C2=NC(CC(=O)NCc3ccc4c(c3)OCO4)C(=O)N12 (stereo not drawn)	?	–	?	·	–
O=C(CN1C2CCCC1CC(NC(=O)C1CCCCC1)C2)NCc1ccc(F)cc1 (stereo not drawn)	·	–	·	?	–
COc1cc(C(=O)N/N=C(\C)c2ccccn2)cc(OC)c1OC	?	–	?	–	-88
O=[N+]([O-])c1cccc(NC(=S)Nc2nc(-c3ccccc3Cl)cs2)c1	?	–	?	8.9µM	·
COc1cc(NC(=O)CCc2c(C)n(C)c3cc(-c4ccccc4C)nn3c2=O)cc(OC)c1OC	·	–	–	·	–
CCC1CCCCN1c1ccc([N+](=O)[O-])cc1/C=N/NC(=O)Cn1c2ccccc2c(=O)c2ccccc21 (stereo not drawn)	0.891µM	–	–	?	–
CCOc1ccc(OCCC(=O)OCC(=O)Nc2cccc(S(=O)(=O)N3CCCCC3)c2)cc1	·	–	·	?	–
C[C@@H]1C(=O)N(C)C(=O)c2nc[nH]c21	–	·	·	·	·
O=c1cc(CN2CCN(Cc3ccccc3)CC2)c2cc(O)ccc2o1	·	–	·	–	?
O=C(Nc1cccc(-c2nc3ncccc3o2)c1)c1ccc(-c2cccc(Cl)c2Cl)o1	–	11.2µM	–	·	-91.5
CCN(CC)CCN(Cc1cc2cc3c(cc2[nH]c1=O)OCCO3)C(=S)NCC(C)C	11µM	–	?	?	–
Cc1cc(NCCN2CCOCC2)c2ccc3ccccc3c2n1	·	–	·	–	-69
CC1C(=O)N(Cc2cn(CCC3OCCCO3)nn2)CCS(=O)(=O)N1Cc1ccc(-c2ccc(Cl)cc2)cc1 (stereo not drawn)	·	11µM	·	·	?
NC(=O)NC(=O)Nc1ccccc1Cl	–	–	–	–	–
COc1ccccc1C(=O)NCCC(=O)Nc1ccc(S(=O)(=O)N2CC(C)CC(C)C2)cc1 (stereo not drawn)	·	–	·	?	–
CCCCNC(=O)Cn1c(=O)cc(C)c2c(C)nn(-c3ccc(CC)cc3)c21	·	–	–	·	–
CN1CCN(C2=Nc3ccccc3Sc3ccc(Cl)cc32)CC1	·	–	·	·	·
Cc1cc(C)cc(NC(=O)Cn2nnc(-c3ccccc3F)n2)c1	·	–	–	·	–
SMILES	Marburg entry inh	FMDV inh	Lassa entry inh	HCV inhibitor	HCMV inh
C[C@H]1[C@@H](NC(=O)Nc2ccccc2)CC[C@@]23CCCN2C(=O)CCC[C@@H]13	·	·	·	·	–
COC(=O)c1ccc(OCC(O)CN2C(=O)c3ccccc3S2(=O)=O)cc1 (stereo not drawn)	–	–	?	5µM	–
CCOC(=O)N1CCN(C(=O)CN(c2cc(Cl)ccc2OC)S(=O)(=O)c2ccccc2)CC1	–	–	?	–	-92
CCOC(=O)c1c(N)sc(C(=O)Nc2ccccc2F)c1C	·	–	·	–	–
O=c1cc(-c2ccccc2Cl)oc2c([N+](=O)[O-])c(O)cc(O)c12	–	–	–	–[8.37 µM]	-72.1
Fc1ccc(N2CCN(C(c3cccs3)c3nnnn3CCc3ccccc3)CC2)cc1 (stereo not drawn)	13µM	–	11µM	–	–
COc1ccc(C(c2nnnn2Cc2ccccc2)N2CCN(c3nc4ccccc4s3)CC2)cc1 (stereo not drawn)	?	–	11µM	?	–
COc1cc(CN2CC(=O)N(c3cccc(Cl)c3C)C2=S)cc(OC)c1OC	·	?	·	–	-63
O=C(Nc1cccc(-c2csc(-c3ccccc3)n2)c1)c1cccs1	?	·	?	10µM	–
CC(=O)N1CCN2C(=O)C1CCCC(=O)c1cc(C(C)C)ccc12 (stereo not drawn)	–	–	–	–	-67
CCOC(=O)c1c(C)[nH]c(C)c1S(=O)(=O)N1CCCC(C(=O)NCc2cccc(OC)c2)C1 (stereo not drawn)	·	–	–	·	–
COc1ccc2c(C)cc(SCn3nnc4ccccc4c3=O)nc2c1	–	–	–	–	-65.5
